Source: PubChem BioAssay
CCT chaperon mod: High-Throughput Screening for Modulators of Cytosolic Chaperonin Activity; 360,000 tested, 0.3% active; activity change, % (concentration not given with the values), hits read low; purified chaperonin ATPase assay, HTRF ADP detection, 30 min; in the data active means activity change below about -30%
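ATPase activity: ADP formed was measured by HTRF Transcreener (665/615 nm ratio) after 30 min at 37 deg C with 10 uM ATP. Compounds screened at one 76 uM concentration against 40 or 20 nM TRiC in Tris pH 7.4/KCl/MgCl2/DTT buffer.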
VDR inh: Inhibitors of the vitamin D receptor (VDR): qHTS; VDR-SRC2-3 peptide fluorescence polarization, 2 h; Potency, µM, for inactives: max response, negative = inhibition, most hits filed as inhibitors; 400,000 tested, 0.93% active; AID 504847, 2011; further: potency means the concentration at half of the fitted maximal effect
Target sequence (P11473 whole entry, looked up): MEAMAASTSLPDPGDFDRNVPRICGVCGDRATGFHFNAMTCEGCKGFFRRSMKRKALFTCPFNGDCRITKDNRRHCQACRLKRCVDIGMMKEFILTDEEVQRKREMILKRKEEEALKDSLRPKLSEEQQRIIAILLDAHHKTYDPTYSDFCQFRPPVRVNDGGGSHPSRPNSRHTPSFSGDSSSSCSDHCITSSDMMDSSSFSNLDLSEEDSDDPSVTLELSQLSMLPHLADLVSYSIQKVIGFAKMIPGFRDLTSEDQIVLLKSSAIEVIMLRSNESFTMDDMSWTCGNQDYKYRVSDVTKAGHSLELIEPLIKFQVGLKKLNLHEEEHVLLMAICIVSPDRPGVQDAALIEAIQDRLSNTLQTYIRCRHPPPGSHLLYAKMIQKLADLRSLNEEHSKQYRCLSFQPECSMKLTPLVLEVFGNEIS
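FP read-out; VDR + SRC2-3 coactivator peptide; 23 nl compound by pintool; 2 h RT incubation; reagents held at 4 deg C, protected from light.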
Sfp inh: qHTS Assay for Inhibitors of Bacillus subtilis Sfp phosphopantetheinyl transferase (PPTase); Potency, µM, for the others: largest response in the series, negative = inhibition, most hits filed as inhibitors; 4'-phosphopantetheinyl transferase ffp (Bacillus subtilis), Q9F4F7; 310,000 tested, 3.5% active; Biochemical Sfp PPTase activity, qHTS;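 further: the enzyme is Sfp with the accession as filed and its product quenches rhodamine fluorescence; potency means the concentration at half of the fitted maximal effect; 0% = enzyme reaction without inhibitor and -100% = no enzyme wells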
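Fluorescence-quenching assay with 15 nM Sfp, 5 uM rhodamine-CoA and 12.5 uM BHQ-2-labelled ybbR peptide in pH 7.6 Hepes/MgCl2 buffer. Enzyme was pre-incubated with compound for 15 min at room temperature. Rate was taken from the 30-min fluorescence change (525/598 nm).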
PLK1 PBD inh: qHTS for Inhibitors of PLK1-PDB (polo-like kinase 1 - polo-box domain): Primary Screen. Plk1 PBD binding of FITC phosphopeptide, fluorescence polarization. AID 720504, 2013. 360,000 tested, 2.8% active. Serine/threonine-protein kinase PLK1 (Homo sapiens), P53350. Potency, µM, without a hit: max response, negative = inhibition, hits mostly inhibitors; further: potency means the concentration at half of the fitted maximal effect; series mostly up to about 57 µM; nearly all actives have a fitted effect of over 65% in size
Mm-Cpn inhibitor: Inhibitors of TCP-1 ring complex (TRiC) of Methanococcus maripaludis (MmCpn): qHTS; Chaperonin Mm-Cpn (Methanococcus maripaludis); purified Mm-Cpn ATPase, ADP Transcreener TR-FRET; Potency, µM (highest dose often 76.9 µM), inactives show top-dose activity, negative = inhibition, usual class: inhibitors; 330,000 tested, 0.031% active; further: potency means the concentration at half of the fitted maximal effect; nearly all actives have a fitted effect of over 80% in size
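ATP (10 uM final) was added to archaeal chaperonin (25 nM final) after 10 min exposure to test compound at 37°C; after 30 min further incubation, ADP was detected by competitive TR-FRET.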
G9a inh: qHTS Assay for Inhibitors of Histone Lysine Methyltransferase G9a | Histone-lysine N-methyltransferase EHMT2 (Homo sapiens), Q96KQ7 | 350,000 tested, 8.8% active | Potency, µM (titrated, usually from 102 µM), for the others: at the highest dose activity, negative = inhibition, actives largely listed as inhibitors | G9a H3K9 monomethylation, AlphaScreen, 2 h; further: potency means the concentration at half of the fitted maximal effect; nearly all actives have a fitted effect of over 75% in size
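Step 1: enzyme (final 20 nM) with compound, 15 min RT. Step 2: substrate peptide 500 nM and SAM 20 uM, 2 h RT. Step 3: anti-H3K9me1 antibody and AlphaScreen beads, 10 min, then plate read.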
Active calls of the source: *; ? = inconclusive; / = no result shown; [ ] = another dose, or the depositor's remark. Sampled rows, rich in hits. Any-hit rate of the full collection: about 10%. Unless noted, the call rests on the fitted dose curve; in most records, active means well fitted curve in the direction sought with a large enough effect; inconclusive means small, poorly fitted or top-dose-only effect, or another doubt; inactive means no such curve, though single readings can be large; an effect the other way counts as inactive or inconclusive. Unless noted, on the % scale 0 is the no-effect control and ±100 the full control effect.

SMILES	CCT chaperon mod	VDR inh	Sfp inh	PLK1 PBD inh	Mm-Cpn inhibitor	G9a inh
CCOC(=O)c1[nH]c2c(c1Cc1ccccc1)C(=O)CC(c1ccccc1)C2 (configuration not stated)	/	-11%	/	/	/	-3%[59 µM]
O=C1CCCC(=O)C1CS(=O)(=O)c1ccccc1	1	40µM*	20µM*	-16%	?	3.2µM*
Cc1cccc(N2CCN(Cc3nnc(-c4ccccc4C)o3)CC2C)c1 (configuration not stated)	/	0%	/	/	/	?
CCOc1ccccc1N(C)C(=O)C1CCCN(c2ncnc3onc(-c4ccc(F)cc4)c23)C1 (configuration not stated)	/	-9%	/	/	/	-36%[59 µM]
COC[C@H]1O[C@@H](c2c(OC)cc(OC)cc2OC)[C@H](OC)[C@@H](OC)[C@@H]1OC	/	1%	-5%	/	/	/
O=C(c1ccc2nc(Cc3ccccc3F)oc2c1)N1CCCC1	-2	-16%	11%	-1%	-2%	1%
N#CC1=C(N)Oc2cc(O)ccc2C1c1ccc(Br)s1 (configuration not stated)	1	-16%	17%	30µM*	-2%	-3%[59 µM]
CN1CCN(C(=O)c2cc(COc3c(F)cccc3F)on2)CC1c1ccccc1 (configuration not stated)	-1	-1%	10µM*	-17%	-4%	/
Nc1nc(Cl)nc2c1ncn2[C@@H]1O[C@H](CO)[C@H](O)C1F (some centres not stated)	/	1%	11%	/	/	25%[59 µM]
CCc1sc(C(=O)Nc2ncccc2C)cc1C	2	-17%	8%	3%	2%	?
CCN(CC)CCNC(=O)c1ccc(NC(=O)c2cc(-c3ccco3)nc3ccccc23)cc1	-7	7%	?	-22%	0%	32µM*
COc1cccc(-c2cc(C(=O)NCc3ccccc3)[nH]n2)c1	/	7%	/	/	/	-4%[59 µM]
O=C(COC(=O)c1cccc(C(=O)OCC(=O)NC2CC2)n1)NC1CC1	-3	1%	-11%	-4%	1%	14µM*
O=C1C2CC=CCC2C(=O)N1c1ccc(NCCc2cccc(F)c2)c([N+](=O)[O-])c1 (configuration not stated)	-4	-25%	-15%	-11%	-7%	45µM*
Cc1ccc(CN2CCN(Cc3ccc4cc(F)ccc4n3)CC2CCO)o1 (configuration not stated)	-1	-6%	-30%	-14%	-1%	56µM*
CC(=O)Nc1ccc(S(=O)(=O)NC2=C(N3CCN(Cc4ccccc4)CC3)C(=O)c3ccccc3C2=O)cc1	-3	5%	7%	-6%	-2%	?
Clc1ccccc1-c1ccc(/C=N/Nc2nncc(-c3ccccc3)n2)o1	-1	-9%	-9%	-14%	2%	-17%
COc1ccccc1-n1c(C)cc(/C=C2/C(=N)N3C(=NC2=O)SN=C3S(C)(=O)=O)c1C	-2	-19%	-15%	?	0%	50µM*
COc1ccccc1N(CC(=O)NCCc1ccccc1)C(=O)CCC(=O)Nc1nccs1	-1	-3%	18%	-8%	1%	23%[59 µM]
CCC(C)(C)n1nnnc1C(c1cc2ccc(C)cc2[nH]c1=O)N(Cc1cccnc1)Cc1ccco1 (configuration not stated)	-2	-21%	-18%	-6%	2%	50µM*
C=CCOC(=O)NC(c1ccc(F)c(F)c1)C(C(=O)CCl)C(=O)OC (configuration not stated)	/	45µM*	?	/	/	/
CCOC(=O)c1c(NC(=O)c2noc3c2CC(C(C)(C)C)CC3)sc2c1CCCC2 (configuration not stated)	/	?	/	/	/	2µM*
O=C(CN1C(=O)c2ccccc2S1(=O)=O)Nc1ccc(S(=O)(=O)N2CCCCC2)cc1	-1	-16%	20%	24µM*	/	3%[59 µM]
COc1ccc(CNC(=O)C2=CCN(S(=O)(=O)c3ccc(C)cc3)CC2)cc1	-14	-16%	?	?	1%	45µM*
Cc1ccc(CNC(=O)c2ccccc2N(C)S(C)(=O)=O)cc1	2	5%	?	?	1%	40µM*
O=[N+]([O-])c1ccccc1S(=O)(=O)N1CCN(Cc2ccc3c(c2)OCO3)CC1	-3	7%	-20%	-12%	-1%	10µM*
